Compounds without any hit were thinned out: in the full panel of roughly 83,000, 20% have a hit.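 Values shown are percent growth following 48 h exposure of cells in 96-well plates to a single concentration of compound; below 10 was considered active.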 Active and inactive are the calls of the source.

The results in this text go back to PubChem BioAssay (NCI).

For this experiment, the system named is HL-60(TB) leukemia. In words: NCI-60 one-dose screen, 48 h (100 = growth as untreated, 0 = no growth, -100 = all killed). Particulars: 10 µM unless noted.
Take `COc1ccc(-c2nc(N/N=C/c3cccc(Br)c3)nc(N3CCOCC3)c2C#N)cc1`: the growth is 10.7% (inactive).

Regarding `CN1CCN(c2ccc(-c3ccc4ncc(C#N)c(Nc5ccc(F)c(Cl)c5)c4c3)cn2)CC1`, the growth is 38.1% (inactive).

On to `O=S(=O)(O)c1cccc2cccnc12`, for which the growth is 94% (inactive).

For the compound `Cl/C(=N\Nc1ccccc1)c1ccccc1`, the growth is 101% (inactive).

Take `Cc1cc2nc3c4cc([N+](=O)[O-])ccc4n(CCN(C)C)c3nc2cc1C`: the growth was -4.06% (active).

Turning to `COc1cc(C2C(C(=O)c3cccs3)=C(O)C(=O)N2CCN2CCOCC2)cc(OC)c1OC` (stereo not given), the growth was 120% (inactive).

Regarding `CCN1CCN(CC(=O)Nc2ccc(-c3cn4c(n3)sc3cc(Oc5ccnc(C(=O)NC)c5)ccc34)cc2)CC1`, the growth was -35.4% (active).

With `CCCCC(=O)N/N=C/c1cc(I)cc(I)c1O`, the growth is 4.46% (active).

On to `CCOC(=O)c1ccc(NC(=O)CSC(N)=O)cc1`, for which the growth is 93.2% (inactive).

For `Nc1ccn(C2O[C@H](CO)[C@@H](O)[C@H]2O)c(=O)n1` (stereo not given in full), the growth is 99.7% (inactive).

Take `CC(=O)C(C(C)=O)C(c1ccccc1)C(C(C)=O)C(C)=O`: the growth was 98.5% (inactive).

On to `N#CC1=C(N)Oc2nc[nH]c(=O)c2C1c1cccs1` (stereo not given), for which the growth is 98.8% (inactive).

In the case of `O=[N+]([O-])c1cccc(-c2nc3sccn3c2-c2ccnc(NCCCNS(=O)(=O)c3ccc(F)cc3)n2)c1`, the growth was -12.9% (active).

For the compound `CCN(CC)CCCCCCCNc1cc(OC)cc2c(C)ccnc12`, the growth is 56.2% (inactive).

With `CCOC(=O)c1c(C)[nH]c2ccc(O)cc12`, the growth was 95.7% (inactive).

With `COc1ccc(CC(=O)c2ccc(O)cc2O)cc1`, the growth was 106% (inactive).

In the case of `Cc1nn(-c2ccc(F)cc2)c2ncnc(Nc3ccc(NC(=O)Nc4ccc(Cl)c(C(F)(F)F)c4)cc3)c12`, the growth was 13.2% (inactive).

Regarding `CCN(CC)c1ccc(/C=N\NC(=O)c2cccc(Nc3ccnc(C(F)(F)F)c3)c2)c(O)c1`, the growth is 69.2% (inactive).

As to `CCNC(=O)Oc1ccc(/C(=C(/C)Cc2ccc(OC)cc2)c2ccc(OCCN(CC)CC)cc2)cc1`, the growth is 34.1% (inactive).

On to `COc1cc(/C=C/C(=O)c2c(C)n([O-])c3cc(C)c(C)cc3[n+]2=O)cc(OC)c1OC`, for which the growth is 32.9% (inactive).

With `Cc1cc(=O)oc2cc(OCCn3c(C)nn(-c4ccc(Cl)cc4)c3=O)ccc12`, the growth is -5.7% (active).

With `O=C(Nc1cccc(C2=NCCN2)c1)c1cccc(C(=O)Nc2cccc(C3=NCCN3)c2)c1`, the growth is 98.7% (inactive).

For `CCCCCN(CCCCC)CC(O)c1c(Cl)ccc2ccccc12` (stereo not given), the growth is 87.6% (inactive).

Take `CNc1ccc(-c2cc(=O)oc3ccc(Cl)cc23)cc1`: the growth is -13.5% (active).

As for `Cc1c(O)cc(-c2cnc(N/N=C\c3ccc(Cl)cc3)s2)c(O)c1C`, the growth is -3.05% (active).

Take `CCCCC1Nc2nc(SC)n(C)c(=O)c2CN(Cc2ccccc2)C1=O` (stereo not given): the growth was 111% (inactive).

As to `O=C(Nc1cc(Cl)cc2c1-c1ccc(Cl)cc1C2O)C(Cl)Cl` (stereo not given), the growth was 76.2% (inactive).

On to `COc1ccc(-c2cn[nH]c2-c2cc(OC)c3c(c2)OCCO3)cc1`, for which the growth is -33.2% (active).

Turning to `CC1SC(c2cccc(Oc3ccccc3)c2)N(CCc2cccs2)C1=O` (stereo not given), the growth is -21.9% (active).

For `CCCN(CCC)CC(O)COc1ccccc1C(=O)Nc1ccccc1` (stereo not given), the growth was 17.3% (inactive).

`C=CCCCCOc1ccccc1-c1cnc(OCCCCC=C)n1C`: the growth is 66.5% (inactive).

For the compound `OCCNCCNc1c2ccccc2nc2ccccc12`, the growth is 86.2% (inactive).

Turning to `COc1ccc2c(c1)CCCN2c1c2ccccc2nc2ccccc12`, the growth was 5.6% (active).

As for `CCn1cc(-c2[nH]c(=S)ncc2-c2ccc(Cl)cc2)c(-c2ccc(Br)cc2)n1`, the growth is 117% (inactive).

With `Cc1c(C(=O)OCCO)cc(-c2ccc(Cl)cc2)n1-c1ccc(Cl)cc1Cl`, the growth was 59.7% (inactive).

`O=S(O)c1cc(Cl)cc(Cl)c1OCc1ccccc1`: the growth is 109% (inactive).

On to `CNC(=O)c1c(C)oc2cc(Oc3ncnc4cc(OC)c(OC)cc34)ccc12`, for which the growth is 117% (inactive).

As for `C/C(=C(\c1ccc(OCCCN(C)C)cc1)c1ccc(OC(=O)Cc2ccccc2)cc1)c1ccc(Cl)cc1`, the growth was 78% (inactive).

Consider `O=C(CSc1nc(-c2ccccc2)cn1-c1ccc(Cl)cc1)c1ccc([N+](=O)[O-])cc1`, for which the growth was 95.8% (inactive).

Regarding `CCc1ccc(C2=C/C(=C/c3ccc(Cl)cc3)C(=O)N2CCc2ccc(S(N)(=O)=O)cc2)cc1`, the growth was -18.9% (active).
